This is an account of results in PubChem BioAssay (NCATS).

Several values for one entry are separate records, joined by “and”; a condition that tells them apart may be missing. Identical values can stand only once. Records with an inconclusive call do not appear. Activity calls are given as the source filed them. The call rests on the fitted dose curve; in most records, active means well fitted curve in the direction sought with a large enough effect; inconclusive means small, poorly fitted or top-dose-only effect, or another doubt; inactive means no such curve, though single readings can be large; an effect the other way counts as inactive or inconclusive.
Potency means the concentration at half of the fitted maximal effect.

Peroxisome proliferator-activated receptor alpha (Homo sapiens), sequence (Q07869 whole entry, looked up, the tested form may be a part): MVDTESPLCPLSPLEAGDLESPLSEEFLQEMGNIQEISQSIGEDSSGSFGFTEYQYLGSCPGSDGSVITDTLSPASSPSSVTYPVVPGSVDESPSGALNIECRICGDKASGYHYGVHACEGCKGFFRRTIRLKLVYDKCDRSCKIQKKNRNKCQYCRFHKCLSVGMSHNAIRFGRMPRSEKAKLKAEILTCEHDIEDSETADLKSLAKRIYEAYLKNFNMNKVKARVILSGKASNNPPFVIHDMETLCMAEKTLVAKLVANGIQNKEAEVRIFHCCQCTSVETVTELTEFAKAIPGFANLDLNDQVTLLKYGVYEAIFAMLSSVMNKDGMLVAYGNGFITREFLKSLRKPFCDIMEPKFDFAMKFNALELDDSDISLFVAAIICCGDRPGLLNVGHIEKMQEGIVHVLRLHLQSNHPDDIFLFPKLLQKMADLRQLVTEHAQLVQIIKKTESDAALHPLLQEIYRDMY
Tyrosine-protein kinase Yes (Homo sapiens), sequence (P07947 whole entry, looked up): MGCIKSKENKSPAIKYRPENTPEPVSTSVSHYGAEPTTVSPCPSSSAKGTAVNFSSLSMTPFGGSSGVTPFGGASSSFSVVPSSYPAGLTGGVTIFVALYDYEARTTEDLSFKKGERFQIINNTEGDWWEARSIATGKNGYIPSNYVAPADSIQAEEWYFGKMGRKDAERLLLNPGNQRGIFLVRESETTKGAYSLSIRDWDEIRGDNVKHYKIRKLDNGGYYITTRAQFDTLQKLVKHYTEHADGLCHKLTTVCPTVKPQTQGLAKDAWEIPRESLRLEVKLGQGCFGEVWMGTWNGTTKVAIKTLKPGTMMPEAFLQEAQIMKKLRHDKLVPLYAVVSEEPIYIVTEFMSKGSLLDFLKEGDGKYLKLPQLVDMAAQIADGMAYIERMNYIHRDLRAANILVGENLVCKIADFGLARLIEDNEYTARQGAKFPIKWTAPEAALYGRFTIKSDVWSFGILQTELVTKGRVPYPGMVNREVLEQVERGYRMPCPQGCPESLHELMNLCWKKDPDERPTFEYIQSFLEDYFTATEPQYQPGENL
Nuclear receptor ROR-gamma (Homo sapiens), sequence (P51449 whole entry, looked up): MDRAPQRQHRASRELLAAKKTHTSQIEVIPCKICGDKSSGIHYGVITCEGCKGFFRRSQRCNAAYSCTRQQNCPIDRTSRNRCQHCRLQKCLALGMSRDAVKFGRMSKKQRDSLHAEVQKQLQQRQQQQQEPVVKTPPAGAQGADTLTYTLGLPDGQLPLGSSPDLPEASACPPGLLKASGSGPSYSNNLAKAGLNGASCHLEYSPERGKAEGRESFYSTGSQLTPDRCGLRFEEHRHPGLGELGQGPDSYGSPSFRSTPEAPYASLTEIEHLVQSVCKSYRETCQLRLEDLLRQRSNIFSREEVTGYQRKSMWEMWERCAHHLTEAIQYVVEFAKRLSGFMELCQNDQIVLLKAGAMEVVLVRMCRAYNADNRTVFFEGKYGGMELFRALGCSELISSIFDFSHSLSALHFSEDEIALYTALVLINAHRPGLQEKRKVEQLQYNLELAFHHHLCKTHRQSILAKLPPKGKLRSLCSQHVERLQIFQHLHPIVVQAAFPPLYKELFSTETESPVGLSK

One assay has as its target Peroxisome proliferator-activated receptor alpha (Homo sapiens) (UniProt Q07869). Briefly: qHTS assay for small molecule agonists of the peroxisome proliferator-activated receptor alpha (PPARalpha) signaling pathway (AID 651778). On max response: % of control where 0% means no effect. Particulars: PathHunter PPARalpha complementation, chemiluminescence, 6 h; max response: hits give high values. In a few lines:
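Enzyme-fragment complementation assay in which ligand-bound PPARalpha translocates and forms an active enzyme that generates chemiluminescence. Cells were plated overnight, exposed to compound for 6 hr at 37 C, and then given detection reagent for 60 min at room temperature.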
(Quantitative high-throughput screening tests each substance at several concentrations.)
In the case of `CN(Cc1cnc2nc(N)nc(N)c2n1)c1ccc(C(=O)N[C@@H](CCC(=O)O)C(=O)O)cc1`, the max response is -3.74% (inactive).
`Cc1cn([C@H]2C[C@H](N=[N+]=[N-])[C@@H](CO)O2)c(=O)[nH]c1=O`: the max response was 0.0124% (inactive) and -0.27% (inactive).
As for `CC(C)(Oc1ccc(C2CC2(Cl)Cl)cc1)C(=O)O` (stereo not given), the Potency is 14.1 µM (active).
With `Cn1c(=O)c2c(ncn2C)n(C)c1=O`, the max response is -7.69% (inactive) and -2.94% (inactive).
In the case of `C[C@](N)(Cc1ccc(O)c(O)c1)C(=O)O`, the max response was -1.06% (inactive).
The same measure, in the same setting: for `Cn1c(=O)c2[nH]cnc2n(C)c1=O` the value was -1.61% (inactive); for `O=c1c(-c2ccc(O)cc2)coc2cc(O)cc(O)c12`, -1.44% (inactive) and -0.484% (inactive); for `N[C@@H](Cc1c[nH]c2ccc(O)cc12)C(=O)O`, -1.51% (inactive).
Regarding `O=C(CCCN1CCC(O)(c2ccc(Cl)cc2)CC1)c1ccc(F)cc1`, the max response was -1.35% (inactive).
`COc1ccc2c(c1)c(CC(=O)O)c(C)n2C(=O)c1ccc(Cl)cc1`: the max response is 11.2% (inactive) and 10.8% (inactive).
Same read-out and setting: for `O=C(c1ccc(OCCN2CCCCC2)cc1)c1c(-c2ccc(O)cc2)sc2cc(O)ccc12` the value was -6.34% (inactive).
As for `Cn1cnc2c1c(=O)[nH]c(=O)n2C`, the max response was -2.11% (inactive).
As to `Cc1ccc(-c2cc(C(F)(F)F)nn2-c2ccc(S(N)(=O)=O)cc2)cc1`, the max response was 3.54% (inactive).
Same read-out and setting: the figure for `O=C(Nc1ccc([N+](=O)[O-])cc1Cl)c1cc(Cl)ccc1O` is -1.62% (inactive); for `COc1ccc2[nH]cc(CCNC(C)=O)c2c1` it is -3.03% (inactive) and -8.27% (inactive) and 0.529% (inactive).
`CC(C)NCC(O)c1ccc(O)c(O)c1` (stereo not given): the max response was -1.03% (inactive) and -0.0809% (inactive).
For `COc1cc2c(c(OC)c1OC)-c1ccc(OC)c(=O)cc1[C@@H](NC(C)=O)CC2`, the max response is -2.35% (inactive) and 0.0679% (inactive) and 8.6% (inactive).
For `CCOC(=O)C(C)(C)Oc1ccc(Cl)cc1`, the max response is 5.39% (inactive).
Same read-out and setting: for `CN(C)CCOC(c1ccccc1)c1ccccc1` the value was -3.61% (inactive); for `CC(C)Cc1ccc(C(C)C(=O)O)cc1` (stereo not given), -0.128% (inactive); for `NS(=O)(=O)c1cc2c(cc1Cl)NCNS2(=O)=O`, -0.533% (inactive) and -1.17% (inactive).
In the case of `Clc1ccc(C(c2ccccc2Cl)C(Cl)Cl)cc1` (stereo not given), the max response is 18.7% (inactive).
On the same count and under the same terms, for `Nc1ccn([C@H]2CC[C@@H](CO)O2)c(=O)n1` the value was -1.99% (inactive) and 0.814% (inactive); for `Cc1cn([C@H]2C=C[C@@H](CO)O2)c(=O)[nH]c1=O`, 1.44% (inactive) and 1.55% (inactive) and -0.234% (inactive).
On the same count and under the same terms, for `NCCS(=O)(=O)O` the value was 5.59% (inactive); for `CC(C)C(=O)Nc1ccc([N+](=O)[O-])c(C(F)(F)F)c1`, -5.17% (inactive) and -3.96% (inactive).
On the same count and under the same terms, the figure for `Nc1c2c(nc3ccccc13)CCCC2` is -6.35% (inactive); for `CCC1(c2ccccc2)C(=O)NCNC1=O` it is -5.03% (inactive) and -3.26% (inactive); for `O=c1[nH]cc(F)c(=O)[nH]1` it is -2.48% (inactive).
In the case of `CC#C[C@]1(O)CC[C@H]2[C@@H]3CCC4=CC(=O)CCC4=C3[C@@H](c3ccc(N(C)C)cc3)C[C@@]21C`, the max response was -3.32% (inactive).
Still for that read-out and setting: the figure for `CC(COc1ccccc1)N(CCCl)Cc1ccccc1` (stereo not given) is -4.85% (inactive) and -2.28% (inactive).

The next assay concerns the target Nuclear receptor ROR-gamma (Homo sapiens) (UniProt P51449). Briefly: qHTS assay for small molecule antagonists of the retinoid-related orphan receptor gamma (ROR-gamma) signaling pathway (AID 651802). Further: nearly all actives have a fitted effect of over 60% in size. Particulars: ROR-gamma antagonist cell reporter assay; series mostly up to 92.2 µM. In a few lines:
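Steps: cells dispensed; compound or DMSO transferred by pin tool; doxycycline added to induce the ROR response element-driven luciferase; plates held 16hr at 37C; ONE-Glo added and luminescence measured.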
In the case of `Cc1cn([C@H]2C[C@H](N=[N+]=[N-])[C@@H](CO)O2)c(=O)[nH]c1=O`, the Potency result is “inactive”.
Turning to `Cn1c(=O)c2c(ncn2C)n(C)c1=O`, the Potency result is “inactive”.
Turning to `O=c1c(-c2ccc(O)cc2)coc2cc(O)cc(O)c12`, the Potency result is “inactive”.
Still for that read-out and setting: for `COc1ccc2[nH]cc(CCNC(C)=O)c2c1` the value was “inactive”; for `CC(C)NCC(O)c1ccc(O)c(O)c1` (stereo not given), “inactive”.
Still for that read-out and setting: for `NS(=O)(=O)c1cc2c(cc1Cl)NCNS2(=O)=O` the value was “inactive”; for `Clc1ccc(C(c2ccccc2Cl)C(Cl)Cl)cc1` (stereo not given), 33.5 µM (active); for `Nc1ccn([C@H]2CC[C@@H](CO)O2)c(=O)n1`, “inactive”.
Still for that read-out and setting: for `Cc1cn([C@H]2C=C[C@@H](CO)O2)c(=O)[nH]c1=O` the value was “inactive”; for `NCCS(=O)(=O)O`, “inactive”; for `Nc1c2c(nc3ccccc13)CCCC2`, “inactive”.
Consider `CCC1(c2ccccc2)C(=O)NCNC1=O`, for which the Potency entry is “inactive”.
The same measure, in the same setting: the entry for `O=c1[nH]cc(F)c(=O)[nH]1` is “inactive”.

Another assay deals with Tyrosine-protein kinase Yes (Homo sapiens) (UniProt P07947). Briefly: qHTS for small molecule inhibitors of Yes1 kinase: Primary Screen (AID 686947). Further: nearly all actives have a fitted effect of over 60% in size. Particulars: Yes1 kinase biochemical qHTS inhibition; series mostly up to 76.9 µM. In short, it runs like this:
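ADP-Glo luminescence reports ADP formed by 4 nM Yes1 phosphorylating poly(E4Y) (0.3 mg/mL) with 0.1 mM ATP for 60 min at room temperature, following 20 min compound preincubation; normalised between DMSO wells with and without enzyme.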
For the compound `CC1(CN2CCC(n3c(=O)[nH]c4ccccc43)CC2)OCc2ccccc2-n2cccc21` (stereo not given), the Potency result was “inactive”.
Regarding `Cc1ccc(-c2cc(C(F)(F)F)nn2-c2ccc(S(N)(=O)=O)cc2)cc1`, the Potency entry was “inactive”.
The same measure, in the same setting: for `O=C1c2c(O)ccc(O)c2C(=O)c2c(NCCNCCO)ccc(NCCNCCO)c21` the value was 34.5 µM (active).
Still for that read-out and setting: the entry for `CN(C)C(=N)N=C(N)N` is “inactive”.
Same read-out and setting: the entry for `Cn1ccc2cc3c(cc21)CCN3C(=O)Nc1cccnc1` is “inactive”; for `COc1ccc(CCN(C)CCCC(C#N)(c2ccc(OC)c(OC)c2)C(C)C)cc1OC` (stereo not given) it is “inactive”.
